# Assay results published in PubChem BioAssay (Tox21).
# Values joined by “and” are separate entries in the source; they are usually repeats but may differ in a detail not shown here. Equal entries are not always repeated. Records with an inconclusive call do not appear. Entries that show only a call come without a potency. A structure can be active in one record and inactive in another. Active and inactive are the calls of the source. Calls come from the whole dose curve; as a rule, active = well fitted curve in the direction sought with a large enough effect in the repeat runs; inconclusive = weak or mixed curves; inactive = no such curve, though single readings can be large; an effect the other way counts as inactive or inconclusive.
# How the values were obtained:
# [1] = molecular target: Cytochrome P450 2C19 (Homo sapiens) (UniProt P33261); test: Cytochrome P450 Family 2 Subfamily C Member 19 (CYP2C19) small molecule antagonists: luciferase reporter qHTS assay (AID 1671197); note: nearly all actives have a fitted effect of over 65% in size; for activity change, negative = inhibition: series mostly up to about 120 µM
# How it was run: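 Luminescent readout of CYP2C19 activity: luciferin product detected 20 min after adding detection reagent. Before that, compound and enzyme-substrate mix preincubated 10 min at room temperature; NADPH-regenerating system started a 1 h, 37C reaction. Ketoconazole as positive control.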
# [2] = molecular target: Cytochrome P450 2C9 (Homo sapiens) (UniProt P11712); test: Cytochrome P450 Family 2 Subfamily C Member 9 (CYP2C9) small molecule antagonists: luciferase reporter qHTS assay (AID 1671198); note: nearly all actives have a fitted effect of over 50% in size; for activity change, negative = inhibition: series mostly up to about 120 µM
# How it was run: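 P450-Glo proluciferin substrate with CYP2C9 enzyme; 10 min RT preincubation, then NADPH regeneration 1 h at 37C; luciferin detection reagent 20 min RT, luminescence in relative luminescence units.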
# [3] = molecular target: Cytochrome P450 1A2 (Homo sapiens) (UniProt P05177); test: Cytochrome P450 Family 1 Subfamily A Member 2 (CYP1A2) small molecule antagonists: luciferase reporter qHTS assay (AID 1671199); note: nearly all actives have a fitted effect of over 50% in size; for activity change, negative = inhibition: series mostly up to about 120 µM
# How it was run: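 Room-temperature CYP1A2 reaction with proluciferin substrate: compounds added from DMSO, 10 min preincubation, NADPH regeneration for 1 h. Luciferin detection reagent then added; luminescence recorded as RLU.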
# [4] = molecular target: Voltage-gated inwardly rectifying potassium channel KCNH2 (Homo sapiens) (UniProt Q12809); test: Human Ether-a-go-go-Related Gene (hERG) channel small molecule antagonists: fluorescence cell-based qHTS assay (AID 1671200); note: nearly all actives have a fitted effect of over 50% in size;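 for activity change, negative = inhibition: hERG-expressing U2OS cells given a thallium stimulus after FluxOR II dye loading; series mostly up to about 77 µM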
# How it was run: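 Fluorescence at 540 nm emission (480 nm excitation) was recorded kinetically for 2 min at 1-second intervals once the thallium-containing stimulus reached cells previously loaded with FluxOR II dye.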
# [5] = molecular target: Cytochrome P450 3A4 (Homo sapiens) (UniProt P08684); test: Cytochrome P450 Family 3 Subfamily A Member 4 (CYP3A4) small molecule antagonists: luciferase reporter qHTS assay (AID 1671201); note: nearly all actives have a fitted effect of over 50% in size; for activity change, negative = inhibition: series mostly up to about 120 µM
# How it was run: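 qHTS, 1536-well. CYP3A4 + proluciferin substrate, cpd 10 min RT → NADPH regen 1 h RT → detection reagent 20 min → luminescence (RLU). Ketoconazole positive control.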
# Potency is the fitted concentration of half-maximal effect.
# Sequence of Cytochrome P450 3A4 (Homo sapiens) (P08684 whole entry, looked up): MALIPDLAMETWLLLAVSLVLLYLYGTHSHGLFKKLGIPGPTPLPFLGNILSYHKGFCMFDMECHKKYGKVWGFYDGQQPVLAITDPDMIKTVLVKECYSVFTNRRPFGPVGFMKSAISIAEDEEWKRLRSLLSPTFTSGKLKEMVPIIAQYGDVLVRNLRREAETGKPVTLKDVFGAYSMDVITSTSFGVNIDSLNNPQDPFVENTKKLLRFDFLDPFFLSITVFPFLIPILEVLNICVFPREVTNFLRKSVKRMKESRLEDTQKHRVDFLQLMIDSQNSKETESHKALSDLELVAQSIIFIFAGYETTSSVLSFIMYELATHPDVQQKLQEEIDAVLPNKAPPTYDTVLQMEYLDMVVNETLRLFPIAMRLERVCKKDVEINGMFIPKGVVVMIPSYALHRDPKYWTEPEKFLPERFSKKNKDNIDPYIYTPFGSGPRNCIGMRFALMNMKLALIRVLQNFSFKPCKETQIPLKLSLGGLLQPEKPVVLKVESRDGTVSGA
# Sequence of Cytochrome P450 2C19 (Homo sapiens) (P33261 whole entry, looked up): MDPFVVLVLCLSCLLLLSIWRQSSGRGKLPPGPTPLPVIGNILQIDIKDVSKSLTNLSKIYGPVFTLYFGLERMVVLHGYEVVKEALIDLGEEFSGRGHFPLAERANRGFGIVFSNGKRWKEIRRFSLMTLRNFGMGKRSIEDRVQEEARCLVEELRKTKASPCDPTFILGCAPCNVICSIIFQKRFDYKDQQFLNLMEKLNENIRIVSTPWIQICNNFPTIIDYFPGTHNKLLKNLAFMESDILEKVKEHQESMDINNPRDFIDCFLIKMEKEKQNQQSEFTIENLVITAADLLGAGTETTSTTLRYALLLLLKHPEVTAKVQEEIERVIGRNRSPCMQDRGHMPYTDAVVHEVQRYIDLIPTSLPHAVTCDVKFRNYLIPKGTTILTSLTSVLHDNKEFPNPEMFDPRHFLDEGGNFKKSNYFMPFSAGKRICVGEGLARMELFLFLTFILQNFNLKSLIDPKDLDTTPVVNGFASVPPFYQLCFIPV
# Sequence of Cytochrome P450 1A2 (Homo sapiens) (P05177 whole entry, looked up): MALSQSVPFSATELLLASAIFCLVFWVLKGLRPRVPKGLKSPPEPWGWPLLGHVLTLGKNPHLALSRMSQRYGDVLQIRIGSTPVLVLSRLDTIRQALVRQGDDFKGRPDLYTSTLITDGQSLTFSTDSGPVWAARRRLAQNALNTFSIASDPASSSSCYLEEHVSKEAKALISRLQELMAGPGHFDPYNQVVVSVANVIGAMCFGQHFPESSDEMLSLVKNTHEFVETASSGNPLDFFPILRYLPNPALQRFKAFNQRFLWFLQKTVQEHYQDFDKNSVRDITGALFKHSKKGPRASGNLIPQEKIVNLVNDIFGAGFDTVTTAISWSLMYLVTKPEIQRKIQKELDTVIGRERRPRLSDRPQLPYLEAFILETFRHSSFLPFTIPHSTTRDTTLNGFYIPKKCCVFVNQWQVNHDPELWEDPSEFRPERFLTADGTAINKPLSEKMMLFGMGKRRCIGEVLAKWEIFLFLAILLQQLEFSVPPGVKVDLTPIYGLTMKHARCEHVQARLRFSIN
# Sequence of Voltage-gated inwardly rectifying potassium channel KCNH2 (Homo sapiens) (Q12809 whole entry, looked up): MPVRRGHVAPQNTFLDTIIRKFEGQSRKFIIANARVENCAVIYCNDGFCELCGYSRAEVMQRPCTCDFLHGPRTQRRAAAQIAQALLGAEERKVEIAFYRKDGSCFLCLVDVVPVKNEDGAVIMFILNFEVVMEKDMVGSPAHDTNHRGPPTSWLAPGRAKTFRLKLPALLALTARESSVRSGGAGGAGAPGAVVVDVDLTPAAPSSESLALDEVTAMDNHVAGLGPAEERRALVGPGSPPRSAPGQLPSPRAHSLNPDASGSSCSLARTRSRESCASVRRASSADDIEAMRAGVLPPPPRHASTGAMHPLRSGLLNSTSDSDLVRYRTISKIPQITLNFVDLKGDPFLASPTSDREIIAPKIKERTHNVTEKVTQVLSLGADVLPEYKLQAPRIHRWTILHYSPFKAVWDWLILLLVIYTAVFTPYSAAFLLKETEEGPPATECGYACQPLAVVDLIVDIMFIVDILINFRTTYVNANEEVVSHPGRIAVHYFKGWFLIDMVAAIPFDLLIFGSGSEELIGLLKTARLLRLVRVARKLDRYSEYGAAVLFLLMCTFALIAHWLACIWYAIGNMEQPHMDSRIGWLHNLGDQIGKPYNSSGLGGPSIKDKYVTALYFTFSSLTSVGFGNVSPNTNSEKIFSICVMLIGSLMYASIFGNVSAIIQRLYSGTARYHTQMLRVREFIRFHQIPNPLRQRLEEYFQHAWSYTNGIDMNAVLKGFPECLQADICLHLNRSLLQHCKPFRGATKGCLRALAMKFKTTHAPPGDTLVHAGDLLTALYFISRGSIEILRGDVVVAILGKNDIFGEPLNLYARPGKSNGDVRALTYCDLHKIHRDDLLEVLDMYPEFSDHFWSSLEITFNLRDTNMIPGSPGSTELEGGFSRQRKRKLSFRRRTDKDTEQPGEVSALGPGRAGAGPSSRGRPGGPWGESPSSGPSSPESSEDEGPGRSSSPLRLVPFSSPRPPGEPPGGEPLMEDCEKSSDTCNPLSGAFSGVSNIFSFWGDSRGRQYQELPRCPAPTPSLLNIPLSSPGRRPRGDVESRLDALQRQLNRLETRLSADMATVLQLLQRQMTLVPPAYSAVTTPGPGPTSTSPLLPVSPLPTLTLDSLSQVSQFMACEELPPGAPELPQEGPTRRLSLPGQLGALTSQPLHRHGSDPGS
# Sequence of Cytochrome P450 2C9 (Homo sapiens) (P11712 whole entry, looked up): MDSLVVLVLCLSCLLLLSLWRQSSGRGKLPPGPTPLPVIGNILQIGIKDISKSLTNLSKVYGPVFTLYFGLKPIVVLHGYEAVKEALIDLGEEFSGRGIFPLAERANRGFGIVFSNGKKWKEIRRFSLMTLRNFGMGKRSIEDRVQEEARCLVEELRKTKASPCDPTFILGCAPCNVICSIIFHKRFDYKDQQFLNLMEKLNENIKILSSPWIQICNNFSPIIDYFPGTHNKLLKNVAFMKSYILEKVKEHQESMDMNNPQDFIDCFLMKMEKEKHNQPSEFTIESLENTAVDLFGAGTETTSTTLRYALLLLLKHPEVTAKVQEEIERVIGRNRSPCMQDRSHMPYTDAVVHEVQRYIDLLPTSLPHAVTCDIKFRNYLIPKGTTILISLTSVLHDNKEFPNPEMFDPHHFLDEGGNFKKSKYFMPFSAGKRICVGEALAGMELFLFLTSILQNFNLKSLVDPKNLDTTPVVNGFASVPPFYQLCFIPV
smiles,measurement,setting,value
CC(N=C(NC#N)Nc1ccncc1)C(C)(C)C (stereo not given),Potency,[1],1.55 µM (active)
same,Potency,[2],13.8 µM (active)
same,Potency,[3],inactive
same,Potency,[4],inactive
CCCc1ccc(OCC(=O)N2CCN(C(=O)COc3ccc(CCC)cc3OC)CC2)c(OC)c1,Potency,[1],3.47 µM (active)
same,Potency,[2],3.47 µM (active)
same,Potency,[3],inactive
same,Potency,[4],1.34 µM (active)
CCCCC(CC)CN1CN(CC(CC)CCCC)CC(C)(N)C1 (stereo not given),Potency,[1],inactive
same,Potency,[2],inactive
same,Potency,[3],inactive
same,Potency,[4],2.68 µM (active)
CN(C)[C@@H](CCOc1cccc2ccccc12)c1ccccc1,Potency,[1],0.977 µM (active)
same,Potency,[2],15.5 µM (active)
same,Potency,[3],7.76 µM (active)
same,Potency,[4],6.01 µM (active)
c1ccc(SSc2ccccc2)cc1,Potency,[1],22.6 µM (active)
same,Potency,[2],31.9 µM (active)
same,Potency,[3],3.19 µM (active)
same,Potency,[4],inactive
same,Potency,[5],inactive
CCCC1CCC(=O)CC1,Potency,[1],inactive
same,Potency,[2],inactive
same,Potency,[3],inactive
same,Potency,[4],inactive
same,Potency,[5],inactive
COc1c(C)c2c(c(O)c1C/C=C(\C)CCC(=O)OCCN1CCOCC1)C(=O)OC2,Potency,[1],inactive
same,Potency,[2],13.8 µM (active)
same,Potency,[3],inactive
same,Potency,[4],inactive
CCCCCCCC,Potency,[1],inactive
same,Potency,[2],inactive
same,Potency,[3],inactive
same,Potency,[4],inactive
same,Potency,[5],inactive
O=C1CCc2cc(OCCCCc3nnnn3C3CCCCC3)ccc2N1,Potency,[1],inactive
same,Potency,[2],12.3 µM (active)
same,Potency,[3],inactive
same,Potency,[4],inactive
Cc1nc2n(c(=O)c1CCN1CCC(c3noc4cc(F)ccc34)CC1)CCCC2,Potency,[1],inactive
same,Potency,[2],inactive
Cl[Si](Cl)(c1ccccc1)c1ccccc1,Potency,[1],20.5 µM (active)
same,Potency,[2],23 µM (active)
same,Potency,[3],64.8 µM (active)
same,Potency,[4],inactive
same,Potency,[5],5.14 µM (active)
CCC(CC)(CC(=O)Nc1cccc(/C=C/c2nc(C3CCC3)cs2)c1)C(=O)O,Potency,[1],inactive
same,Potency,[2],27.5 µM (active)
same,Potency,[3],24.5 µM (active)
same,Potency,[4],inactive
CC(C)(C)NSc1nc2ccccc2s1,Potency,[1],32.2 µM (active)
same,Potency,[2],16.2 µM (active)
same,Potency,[3],32.2 µM (active)
same,Potency,[4],inactive
CCCCCCCC/C=C\CCCCCCCCN,Potency,[1],4.36 µM (active)
same,Potency,[2],38.9 µM (active)
same,Potency,[3],12.9 µM (active)
same,Potency,[4],inactive
C#C[C@]1(O)CC[C@H]2[C@@H]3[C@H](C)CC4=C(CCC(=O)C4)[C@H]3CC[C@@]21C,Potency,[1],3.89 µM (active)
same,Potency,[2],13.8 µM (active)
same,Potency,[3],24.5 µM (active)
same,Potency,[4],inactive
C#CC1(O)CC[C@H]2[C@@H]3CCC4=CCCC[C@@H]4[C@H]3CC[C@@]21C (stereo not given in full),Potency,[1],7.96 µM (active) and 11 µM (active)
same,Potency,[2],7.1 µM (active) and 6.92 µM (active)
same,Potency,[3],39.9 µM (active)
O=C(O)CCN(C1(C(=O)NO)CCCC1)S(=O)(=O)c1ccc(Oc2ccc(F)cc2)cc1,Potency,[1],inactive
same,Potency,[2],inactive
same,Potency,[3],inactive
same,Potency,[4],inactive
same,Potency,[5],inactive
CCC(=O)OC(=O)CC,Potency,[1],inactive
same,Potency,[2],inactive
same,Potency,[3],inactive
same,Potency,[4],inactive
same,Potency,[5],inactive
O=C(O)c1cc(=O)c2ccccc2o1,Potency,[1],inactive
same,Potency,[2],inactive
same,Potency,[3],inactive
same,Potency,[4],inactive
same,Potency,[5],inactive
COc1cc(C)ccc1O,Potency,[1],56.4 µM (active)
same,Potency,[2],inactive
same,Potency,[3],39.9 µM (active)
same,Potency,[4],inactive
same,Potency,[5],inactive
COc1cc2nc(N3CCN(C(=O)c4ccco4)CC3)nc(N)c2cc1OC,"activity change, negative = inhibition",[1],16.3% [at 23.6 µM] (inactive)
same,"activity change, negative = inhibition",[2],1.12% [at 23.6 µM] (inactive)
same,"activity change, negative = inhibition",[3],1.24% [at 23.6 µM] (inactive)
same,"activity change, negative = inhibition",[4],-1.36% [at 15.8 µM] (inactive)
same,"activity change, negative = inhibition",[5],135% [at 23.6 µM] (inactive)
[Cu+],Potency,[1],2.24 µM (active)
same,Potency,[2],11.2 µM (active)
same,Potency,[3],39.9 µM (active)
same,Potency,[4],inactive
same,Potency,[5],39.9 µM (active)
CCc1ccc(Br)cc1,Potency,[1],inactive
same,Potency,[2],inactive
same,Potency,[3],inactive
same,Potency,[4],inactive
same,Potency,[5],inactive
O=C(O)Cc1ccc2c(c1)C(=O)c1ccccc1CO2,Potency,[1],inactive
same,Potency,[2],inactive
same,Potency,[3],inactive
same,Potency,[4],inactive
same,Potency,[5],inactive
CCCCCCCCCCCCCC[N+](C)(C)Cc1ccccc1,Potency,[1],64.3 µM (active) and 20 mM (active)
same,Potency,[2],80.9 µM (active)
same,Potency,[3],72.1 µM (active) and inactive
same,Potency,[4],993 nM (active) and 1.69 µM (active) and 1000 µM (active)
same,Potency,[5],inactive
Cc1cc(C)c(/C=C2\C(=O)Nc3ccccc32)[nH]1,Potency,[1],7.76 µM (active)
same,Potency,[2],11 µM (active)
same,Potency,[3],1.44 µM (active)
same,Potency,[4],inactive
same,Potency,[5],inactive
Oc1ccccc1O,Potency,[1],80.6 µM (active) and inactive
same,Potency,[2],inactive
same,Potency,[3],inactive
same,Potency,[4],inactive
same,Potency,[5],inactive
COC(=O)C1=C(C)NC(C)=C(C(=O)OCCN2CCN(C(c3ccccc3)c3ccccc3)CC2)C1c1cccc([N+](=O)[O-])c1 (stereo not given),Potency,[1],2.45 µM (active)
same,Potency,[2],0.692 µM (active)
same,Potency,[3],inactive
same,Potency,[4],5.35 µM (active)
same,Potency,[5],inactive
Cc1c(F)c(N2CCNC(C)C2)cc2c1c(=O)c(C(=O)O)cn2C1CC1 (stereo not given),Potency,[1],inactive
same,Potency,[2],inactive
same,Potency,[3],inactive
same,Potency,[4],inactive
same,Potency,[5],inactive
NC(=S)NC(N)=S,Potency,[1],20 µM (active)
same,Potency,[2],7.96 µM (active)
same,Potency,[3],35.6 µM (active)
same,Potency,[4],inactive
same,Potency,[5],inactive
CCc1cccc(CC)c1NC(=O)CN(CC(=O)O)CC(=O)O,Potency,[1],inactive
same,Potency,[2],inactive
same,Potency,[3],inactive
same,Potency,[4],inactive
same,Potency,[5],inactive
NC(=O)c1cccc([N+](=O)[O-])c1,Potency,[1],inactive
same,Potency,[2],inactive
same,Potency,[3],35.4 µM (active)
same,Potency,[4],inactive
same,Potency,[5],inactive
